According to paper PMC9838217, “Structure of SALL4 zinc finger domain reveals link between AT-rich DNA binding and Okihiro syndrome”:
Numbering of substitutions follows the chain as printed.

Assays:
Assay in all cases: HT-SELEX; high values mean tight binding
Details in all cases: protein: recombinant; vector His6-GST; dsDNA, one strand shown
[1] = target: T1, SALL4 ZFC4 WT (HT-SELEX) (Mus musculus, UniProt Q8BX22 870-940)
T1 sequence: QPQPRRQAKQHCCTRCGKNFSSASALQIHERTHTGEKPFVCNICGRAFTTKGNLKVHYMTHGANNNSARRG
In short: (§1)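 Purified recombinant mouse SALL4 zinc finger cluster 4 (residues 870–940, 1 µg) was incubated with library DNA (1.5 µg first cycle, 200 ng later) in 100 µl of 10 mM Tris–HCl pH 7.5, 50 mM NaCl, poly(dI-dC) and DTT for 10 min at room temperature, with Ni2+ bead capture and reselection for up to 6 cycles in triplicate. MiSeq reads were scanned for 6-mers. Binding signal is each canonical k-mer's read fraction as fold change relative to the initial random library.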

[2] = target: T2, SALL4 ZFC4 G921D (HT-SELEX) (Mus musculus, UniProt Q8BX22 870-940, G921D)
T2 sequence: T1 sequence with G52D
In short: as §1

[3] = target: T3, SALL4 ZFC4 R900W (HT-SELEX) (Mus musculus, UniProt Q8BX22 870-940, R900W)
T3 sequence: T1 sequence with R31W
In short: as §1

| Sequence | binding signal [1] | binding signal [2] | binding signal [3] |
| --- | --- | --- | --- |
| ACGAAA | 1.04 ± 0.0604 fold-change vs cycle 0 | 1.11 ± 0.0388 fold-change vs cycle 0 |  |
| ATAAGA | 2.45 ± 0.123 fold-change vs cycle 0 | 1.92 ± 0.245 fold-change vs cycle 0 | 2.3 ± 0.143 fold-change vs cycle 0 |
| ATGATC | 1.37 ± 0.0972 fold-change vs cycle 0 | 1.48 ± 0.0835 fold-change vs cycle 0 | 1.46 ± 0.0896 fold-change vs cycle 0 |
| CTATTA | 2.26 ± 0.136 fold-change vs cycle 0 | 1.81 ± 0.165 fold-change vs cycle 0 | 2.05 ± 0.132 fold-change vs cycle 0 |
| GGTACC | 0.421 ± 0.0151 fold-change vs cycle 0 | 0.608 ± 0.0352 fold-change vs cycle 0 | 0.521 ± 0.0308 fold-change vs cycle 0 |
| CGTATC | 0.723 ± 0.0291 fold-change vs cycle 0 | 0.89 ± 0.0234 fold-change vs cycle 0 | 0.818 ± 0.0282 fold-change vs cycle 0 |
| GAGAGA | 0.898 ± 0.0151 fold-change vs cycle 0 | 1.06 ± 0.0177 fold-change vs cycle 0 |  |
| GAGGAC | 0.456 ± 0.0333 fold-change vs cycle 0 | 0.671 ± 0.0146 fold-change vs cycle 0 | 0.581 ± 0.0167 fold-change vs cycle 0 |
| CATCTC | 0.879 ± 0.041 fold-change vs cycle 0 | 1.01 ± 0.0361 fold-change vs cycle 0 |  |
| ACTGAG | 0.855 ± 0.0344 fold-change vs cycle 0 | 1.01 ± 0.0137 fold-change vs cycle 0 |  |
| TGCAAA | 1 ± 0.0674 fold-change vs cycle 0 | 1.03 ± 0.0183 fold-change vs cycle 0 | 0.975 ± 0.0411 fold-change vs cycle 0 |
| CAAATG | 1.063 ± 0.0102 fold-change vs cycle 0 | 1.17 ± 0.0276 fold-change vs cycle 0 |  |
| ACAGGA | 0.851 ± 0.0194 fold-change vs cycle 0 | 1.01 ± 0.0583 fold-change vs cycle 0 | 1 ± 0.0486 fold-change vs cycle 0 |
| ATTTCC | 1.33 ± 0.0842 fold-change vs cycle 0 | 1.25 ± 0.0764 fold-change vs cycle 0 | 1.28 ± 0.0652 fold-change vs cycle 0 |
| ATTGTG | 1.1 ± 0.0622 fold-change vs cycle 0 | 1.18 ± 0.0673 fold-change vs cycle 0 |  |
| CAGATA | 1.33 ± 0.0697 fold-change vs cycle 0 | 1.29 ± 0.0843 fold-change vs cycle 0 |  |
| ATCGAG | 0.776 ± 0.0249 fold-change vs cycle 0 | 0.967 ± 0.0375 fold-change vs cycle 0 | 0.873 ± 0.0248 fold-change vs cycle 0 |
| CCAATA | 1.24 ± 0.0729 fold-change vs cycle 0 | 1.22 ± 0.0438 fold-change vs cycle 0 |  |
| CCTTCA | 0.899 ± 0.0192 fold-change vs cycle 0 | 1.06 ± 0.0107 fold-change vs cycle 0 | 1.05 ± 0.0389 fold-change vs cycle 0 |
| TCCCCA | 0.461 ± 0.0365 fold-change vs cycle 0 | 0.593 ± 0.0323 fold-change vs cycle 0 | 0.533 ± 0.0451 fold-change vs cycle 0 |
| ATTTGG | 1.02 ± 0.0576 fold-change vs cycle 0 | 1.1 ± 0.038 fold-change vs cycle 0 |  |
| TCACGA | 0.737 ± 0.0222 fold-change vs cycle 0 | 0.889 ± 0.0148 fold-change vs cycle 0 | 0.841 ± 0.0178 fold-change vs cycle 0 |
| TGTTAA | 1.94 ± 0.0917 fold-change vs cycle 0 | 1.77 ± 0.143 fold-change vs cycle 0 | 2 ± 0.113 fold-change vs cycle 0 |
| GCATAA | 1.13 ± 0.0858 fold-change vs cycle 0 | 1.105 ± 0.0098 fold-change vs cycle 0 |  |
| TAAGAA | 2.2 ± 0.0931 fold-change vs cycle 0 | 1.87 ± 0.231 fold-change vs cycle 0 |  |
| ACAAAC | 1.07 ± 0.057 fold-change vs cycle 0 | 1.23 ± 0.0372 fold-change vs cycle 0 |  |

| Sequence | binding signal [1] | binding signal [2] | binding signal [3] |
| --- | --- | --- | --- |
| CGTCAA | 0.564 ± 0.0126 fold-change vs cycle 0 | 0.765 ± 0.0373 fold-change vs cycle 0 | 0.667 ± 0.0148 fold-change vs cycle 0 |
| CATAGA | 1.37 ± 0.0454 fold-change vs cycle 0 | 1.34 ± 0.0648 fold-change vs cycle 0 |  |
| ACCAAT | 1.25 ± 0.0373 fold-change vs cycle 0 | 1.33 ± 0.0543 fold-change vs cycle 0 |  |
| ATGCAA | 1.2 ± 0.113 fold-change vs cycle 0 | 1.18 ± 0.0528 fold-change vs cycle 0 |  |
| ACTCCA | 0.896 ± 0.0264 fold-change vs cycle 0 | 1.03 ± 0.0296 fold-change vs cycle 0 |  |
| ATAGCA | 1.2 ± 0.0655 fold-change vs cycle 0 | 1.23 ± 0.0807 fold-change vs cycle 0 |  |
| AAATGG | 1.11 ± 0.029 fold-change vs cycle 0 | 1.16 ± 0.0413 fold-change vs cycle 0 |  |
| CTTCGA | 0.707 ± 0.0176 fold-change vs cycle 0 | 0.875 ± 0.0344 fold-change vs cycle 0 | 0.789 ± 0.0144 fold-change vs cycle 0 |
| ATCCTG | 0.879 ± 0.0324 fold-change vs cycle 0 | 1.02 ± 0.0414 fold-change vs cycle 0 |  |
| AAAGGC | 0.475 ± 0.0422 fold-change vs cycle 0 | 0.688 ± 0.0599 fold-change vs cycle 0 | 0.571 ± 0.0175 fold-change vs cycle 0 |
| ATCAAA | 1.96 ± 0.105 fold-change vs cycle 0 | 1.69 ± 0.154 fold-change vs cycle 0 | 1.83 ± 0.114 fold-change vs cycle 0 |
| GGAAGA | 0.939 ± 0.0256 fold-change vs cycle 0 | 1.12 ± 0.0151 fold-change vs cycle 0 |  |
| CTTAAC | 1.38 ± 0.0537 fold-change vs cycle 0 | 1.42 ± 0.0747 fold-change vs cycle 0 | 1.58 ± 0.0426 fold-change vs cycle 0 |
| ATGGAG | 0.932 ± 0.0365 fold-change vs cycle 0 | 1.04 ± 0.0381 fold-change vs cycle 0 |  |
| AGCGGG |  | 0.277 ± 0.0671 fold-change vs cycle 0 | 0.168 ± 0.0263 fold-change vs cycle 0 |
| CGCATC |  | 0.441 ± 0.0726 fold-change vs cycle 0 | 0.304 ± 0.00796 fold-change vs cycle 0 |
| GGCCTA |  | 0.443 ± 0.0788 fold-change vs cycle 0 | 0.299 ± 0.00892 fold-change vs cycle 0 |
| CTGGGC |  | 0.273 ± 0.0783 fold-change vs cycle 0 | 0.152 ± 0.021 fold-change vs cycle 0 |
| GGAATA |  | 1.35 ± 0.0751 fold-change vs cycle 0 | 1.41 ± 0.0506 fold-change vs cycle 0 |
| GACCCC |  | 0.391 ± 0.051 fold-change vs cycle 0 | 0.276 ± 0.00974 fold-change vs cycle 0 |
| ACCCCG |  | 0.353 ± 0.0765 fold-change vs cycle 0 | 0.242 ± 0.00886 fold-change vs cycle 0 |
| ATACCA | 1.39 ± 0.0502 fold-change vs cycle 0 | 1.35 ± 0.0639 fold-change vs cycle 0 |  |
| CAGCGG |  | 0.242 ± 0.0833 fold-change vs cycle 0 | 0.136 ± 0.019 fold-change vs cycle 0 |
| GCCGAC |  | 0.204 ± 0.0612 fold-change vs cycle 0 | 0.0865 ± 0.0114 fold-change vs cycle 0 |
| ATGCCG |  | 0.36 ± 0.0731 fold-change vs cycle 0 | 0.222 ± 0.0038 fold-change vs cycle 0 |
